Laboratory results taken from PubChem BioAssay.
Activity calls are given as the source filed them. Unless noted, no rule for the calls is given here.

Assays:
[1] = HepG2 liver cancer cell viability effects, profiling panel, resazurin fluorescence, 24 h, PK04 Diversity Set (AID 1172); conditions: higher = more signal; also: test concentration not given here
[2] = basal S. cerevisiae growth modulation, no modifier, primary screen, OD600, strain BY4716, 24 h, basal condition (AID 1173); conditions: OD600, 24 h, higher = more signal, called active from +8 up or from −8 down
[3] = MM1S myeloma cell viability, profiling panel, resazurin fluorescence, basal, 24 h, PK04 Diversity Set (AID 1174); conditions: higher = more signal, called active from +8 up or from −8 down;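 also: MM1S multiple myeloma cell line; test concentration not given here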
[4] = molecular target: Dihydroorotate dehydrogenase (quinone), mitochondrial (Plasmodium falciparum (isolate 3D7)) (UniProt Q08210); experiment: PfDHODH enzyme inhibitors, primary screen, biochemical, C-terminal His tag, absorbance 600 nm (AID 1175); conditions: DCIP absorbance 600 nm, higher = more signal, called active from +8 up or from −8 down;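 also: recombinant parasite enzyme with a five histidine tag at its C terminus; test concentration not given here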
[5] = P. aeruginosa biofilm formation inhibitors, primary screen, strain PAO1, LB-PBS medium, absorbance 600 nm (AID 1176); also: test concentration not given here; conditions: P. aeruginosa PAO1 growth/biofilm, A600, 12 h; higher = more signal
[6] = S. cerevisiae RM11-1a growth modifiers, primary screen, strain RM11-1a, OD600, basal, 24 h (AID 1177); conditions: OD600, 24 h, higher = more signal, called active from +8 up or from −8 down;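 also: cultures grown under basal conditions with no added stressor; test concentration not given here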
[7] = E. coli acrAB mutant growth effects, primary screen, E. coli filamentation inducers, strain DRC39, OD650, 24 h (AID 1178); conditions: higher = more signal, called active from +8 up or from −8 down;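 also: growth measured as culture turbidity by optical density at 650 nm; test concentration not given here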
[8] = E. coli acrAB mutant growth effects, primary screen, E. coli filamentation inducers, strain DRC39, OD650, 48 h (AID 1179);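 also: screen aims at cell division blockers that make cells filament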; conditions: E. coli DRC39 delta-acrAB growth, higher = more signal, called active from +8 up or from −8 down
[9] = RPMI8226 myeloma cell viability, profiling panel, resazurin fluorescence, basal, 24 h, PK04 Diversity Set (AID 1180); conditions: higher = more signal;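 also: RPMI8826 multiple myeloma cell line at 5000 cells per well; test concentration not given here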
[10] = molecular target: E3 ubiquitin-protein ligase XIAP (Homo sapiens) (UniProt P98170); experiment: XIAP binders, primary screen, biophysical, small-molecule microarray, fluorescence 635 nm (AID 1181); conditions: small-molecule microarray binding, higher = more signal;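 also: score merges 667 nm emission and signal to noise over triplicate slides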
Chain of E3 ubiquitin-protein ligase XIAP (Homo sapiens) (P98170 whole entry, looked up): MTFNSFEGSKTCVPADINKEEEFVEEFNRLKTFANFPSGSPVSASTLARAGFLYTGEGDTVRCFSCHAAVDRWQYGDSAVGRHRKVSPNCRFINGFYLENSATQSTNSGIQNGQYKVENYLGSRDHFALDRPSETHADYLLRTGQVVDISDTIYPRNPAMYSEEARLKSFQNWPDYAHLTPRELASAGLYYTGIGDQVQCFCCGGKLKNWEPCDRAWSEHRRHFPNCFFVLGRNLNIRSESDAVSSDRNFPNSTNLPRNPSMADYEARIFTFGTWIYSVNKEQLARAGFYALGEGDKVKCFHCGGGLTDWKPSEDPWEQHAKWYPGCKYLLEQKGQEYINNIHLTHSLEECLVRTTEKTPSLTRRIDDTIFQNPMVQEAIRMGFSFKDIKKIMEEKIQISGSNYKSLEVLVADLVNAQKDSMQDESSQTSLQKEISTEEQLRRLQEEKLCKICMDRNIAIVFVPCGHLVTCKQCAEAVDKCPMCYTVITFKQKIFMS

Chain of Dihydroorotate dehydrogenase (quinone), mitochondrial (Plasmodium falciparum (isolate 3D7)) (Q08210 whole entry, looked up): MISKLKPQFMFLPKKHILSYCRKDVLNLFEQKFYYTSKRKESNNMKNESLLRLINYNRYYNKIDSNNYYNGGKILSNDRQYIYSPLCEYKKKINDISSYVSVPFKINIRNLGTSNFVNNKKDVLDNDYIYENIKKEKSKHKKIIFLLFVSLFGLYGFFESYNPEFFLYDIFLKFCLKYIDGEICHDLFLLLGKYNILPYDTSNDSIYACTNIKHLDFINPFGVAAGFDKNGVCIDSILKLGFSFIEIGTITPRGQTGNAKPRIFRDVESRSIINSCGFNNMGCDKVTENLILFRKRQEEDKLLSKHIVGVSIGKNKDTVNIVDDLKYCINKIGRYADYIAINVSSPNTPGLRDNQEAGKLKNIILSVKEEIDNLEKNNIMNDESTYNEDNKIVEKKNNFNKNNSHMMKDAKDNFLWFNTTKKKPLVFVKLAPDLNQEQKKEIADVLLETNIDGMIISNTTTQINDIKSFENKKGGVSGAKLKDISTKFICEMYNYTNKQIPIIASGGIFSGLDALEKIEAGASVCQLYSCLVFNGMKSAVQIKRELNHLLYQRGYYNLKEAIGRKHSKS

Structure (SMILES) | z-score [1] | z-score [2] | z-score [3] | composite z-score [4] | z-score [5] | z-score [6] | z-score [7] | z-score [8] | z-score [9] | composite z-score [10]
C=CCOC(=O)[C@@H]1[C@H]2C(=O)O[C@H](c3ccccc3)[C@H](c3ccccc3)N2[C@H](c2ccc(OCCOC(=O)[C@H]3C[C@H]4C(=O)N[C@@H](CCCC[N+](C)(C)C)C(=O)N4[C@H]3c3ccc(O)cc3)cc2)[C@@]12C(=O)Nc1ccc(I)cc12 | -0.792 | 1.47 (inactive) | -0.706 (inactive) | -0.353 (inactive) | 2.01 (inactive) | 2.12 (inactive) | -0.877 (inactive) | -1.37 (inactive) | -0.578 | 0.0623
COc1cc2c(cc1OC)CN(C(=O)[C@H]1[C@@H]3C(=O)O[C@@H](c4ccccc4)[C@@H](c4ccccc4)N3[C@@H](c3ccc(OCCO)cc3)[C@]13C(=O)Nc1ccc(C#CCCO)cc13)CC2 | 0.687 | 2.35 (inactive) | 0.113 (inactive) | 0.129 (inactive) | 1.56 (inactive) | 2.49 (inactive) | -0.321 (inactive) | -0.61 (inactive) | 0.969 | -0.351
COC(=O)C[C@H]1O[C@]2(C(=O)N(C)c3ccccc32)[C@@H](C)[C@@H]1[Si](C)(C)c1ccc(C)cc1 | -0.501 | -2.64 (inactive) | 1.47 (inactive) | 0.0559 (inactive) | -0.884 (inactive) | 0.155 (inactive) | 1.37 (inactive) | -0.466 (inactive) | 0.789 | -0.0172
NC(=O)NCC#Cc1ccc2c(c1)[C@]1(C(=O)N2)[C@H](C(=O)O)[C@H]2C(=O)O[C@H](c3ccccc3)[C@H](c3ccccc3)N2[C@@H]1c1ccccc1OCCO | 1.03 | -1.81 (inactive) | 0.837 (inactive) | -0.988 (inactive) | 2.75 (inactive) | -0.888 (inactive) | 0.525 (inactive) | 1.16 (inactive) | 1 | -0.0599
COCCOC(=O)N1C(=O)[C@@]2(c3cc(C#CCNC(N)=O)ccc31)[C@H](C(=O)N1CCCCCCC1)[C@H]1C(=O)O[C@H](c3ccccc3)[C@H](c3ccccc3)N1[C@@H]2c1ccc(O)cc1 | -0.515 | -0.129 (inactive) | -0.97 (inactive) | -0.376 (inactive) | 0.0442 (inactive) | 0.786 (inactive) | -0.5 (inactive) | -0.719 (inactive) | -0.928 | 0.0614
C[C@]12C(=O)N(CCCCCCO)[C@@H]3C(=O)N(c4ccc(Cl)cc4)CC=CC31O[C@@H]1/C=C\CCCOC(=O)C12 (stereo not given in full) | -0.578 | -1.3 (inactive) | 0.423 (inactive) | -0.699 (inactive) | -0.0558 (inactive) | -1.29 (inactive) | -0.0299 (inactive) | 0.692 (inactive) | 1.05 | -0.235
CO[C@H]1O[C@H](CO)[C@@H](OC(=O)Nc2ccc(C(F)(F)F)cc2)[C@H](OC(=O)Nc2ccc3c(c2)OCO3)[C@H]1OC(=O)Nc1ccc2c(c1)OCO2 | -1.9 | 0.634 (inactive) | -3.06 (inactive) | -0.605 (inactive) | 0.854 (inactive) | 1.37 (inactive) | 0.436 (inactive) | -0.553 (inactive) | -3.35 | -0.289
C[C@]1(C(=O)NC2CC2)c2ccccc2C(=O)N(Cc2ccc(OC(F)(F)F)cc2)[C@H]1c1ccc(CO)cc1 | -0.268 | -0.708 (inactive) | 0.191 (inactive) | 0.0758 (inactive) | -0.109 (inactive) | -0.474 (inactive) | 0.0997 (inactive) | 0.054 (inactive) | -0.254 | -0.225
CC(C)NC(=O)[C@@]1(C)c2ccccc2C(=O)N(C(C)C)[C@H]1c1ccc(CO)cc1 | -1.1 | -0.106 (inactive) | -0.822 (inactive) | 0.127 (inactive) | 0.972 (inactive) | -0.553 (inactive) | 0.0378 (inactive) | -0.611 (inactive) | -0.43 | 0.0982
O=C1OC[C@@H](c2ccccc2)N2CC(/C=C/c3ccccc3)=CC12 (stereo not given in full) | 0.015 | -2.25 (inactive) | 0.0637 (inactive) | 0.685 (inactive) | -0.14 (inactive) | 0.388 (inactive) | -0.338 (inactive) | -0.827 (inactive) | 0.594 | -0.102
CO[C@H]1O[C@H](CO)[C@@H](OC(=O)c2ccc(Br)cc2)[C@@H]2OC(=O)[C@@H](Cc3ccc4ccccc4c3)C/C=C/C[C@H](Cc3ccc4ccccc4c3)C(=O)O[C@@H]12 | -0.213 | -1.23 (inactive) | -0.612 (inactive) | -1.92 (inactive) | -0.649 (inactive) | -1.34 (inactive) | 0.738 (inactive) | 1.03 (inactive) | 0.402 | 0.0848
COCCOC(=O)N1C(=O)[C@@]2(c3cc(C#CC4=CCCCC4)ccc31)[C@H](c1ccccc1OCCO)N1[C@H](c3ccccc3)[C@H](c3ccccc3)OC(=O)[C@H]1[C@@H]2C(=O)N1CCc2cc(OC)c(OC)cc2C1 | -0.605 | 1.46 (inactive) | -0.347 (inactive) | -0.349 (inactive) | 1.92 (inactive) | 2.25 (inactive) | -0.398 (inactive) | 0.425 (inactive) | -0.486 | -0.11
O=C1O[C@@H](c2ccccc2)[C@@H](c2ccccc2)N2[C@@H](c3ccccc3OCCO)[C@]3(C(=O)Nc4ccccc43)[C@@H](C(=O)NC[C@H](O)c3ccccc3)[C@H]12 | -1.03 | 0.587 (inactive) | -6.16 (inactive) | 1.65 (inactive) | 2.05 (inactive) | 3.08 (inactive) | -0.0586 (inactive) | 0.495 (inactive) | -6.99 | 0.311
CC[C@@H]1[C@H]2C3C(=O)N(CC)C(=O)C3CC(=O)[C@H]2[C@H](c2ccc(C)cc2)N1S(=O)(=O)c1ccc(C)cc1 (stereo not given in full) | -0.881 | 0.252 (inactive) | -0.25 (inactive) | -0.0972 (inactive) | -0.144 (inactive) | 0.561 (inactive) | -0.339 (inactive) | 0.25 (inactive) | -0.695 | -0.119
CN1C(=O)C2C(C1=O)C1C=C(c3ccc(CO)cc3)C2C(c2cccs2)N1Cc1cccc(OC(F)(F)F)c1 (stereo not given) | -0.153 | -2.49 (inactive) | -2.06 (inactive) | -1.6 (inactive) | -0.387 (inactive) | 0.476 (inactive) | -0.383 (inactive) | -0.319 (inactive) | -1.08 | 0.214
[N-]=[N+]=NCc1ccccc1C[C@@]1(C(N)=O)N=C(c2ccc(OCCCO)cc2)O[C@@H]1c1ccccc1CN=[N+]=[N-] | 0.717 | -1.43 (inactive) | -0.833 (inactive) | -11.6 (active) | 0.261 (inactive) | 0.835 (inactive) | 0.178 (inactive) | 0.041 (inactive) | 0.0178 | 0.0049
COC(=O)[C@@]1(Cc2ccc(OC)cc2)[C@H]2c3cc(C(=O)N(C)C)n(Cc4ccccc4)c3C[C@H]2CN1C(=O)c1ccccc1 | 2.31 | -0.373 (inactive) | -1.15 (inactive) | 0.171 (inactive) | 0.756 (inactive) | 0.692 (inactive) | 0.111 (inactive) | 0.892 (inactive) | -1.66 | 0.0791
O=C(NC1CC1)[C@@H]1c2ccccc2C(=O)N(Cc2ccccc2)[C@H]1c1ccc(CO)cc1 | 0.0991 | 0.172 (inactive) | -0.556 (inactive) | -0.0098 (inactive) | -0.149 (inactive) | 0.0831 (inactive) | 0.693 (inactive) | 1.58 (inactive) | 0.904 | 0.159
COCCOC(=O)N1C(=O)[C@@]2(c3cc(C#CC4(O)CCCCCC4)ccc31)[C@H](c1ccccc1OCCO)N1[C@H](c3ccccc3)[C@H](c3ccccc3)OC(=O)[C@H]1[C@@H]2C(N)=O | -1.51 | 1.53 (inactive) | -8.29 (active) | 0.173 (inactive) | 1.91 (inactive) | 2.91 (inactive) | -0.197 (inactive) | -0.31 (inactive) | -6.79 | -0.287
